Reference: PubChem BioAssay (NCATS)
Several values for one entry are separate records, joined by “and”; a condition that tells them apart may be missing. Equal entries are not always repeated. Records with an inconclusive call do not appear. Entries that show only a call come without a potency. Unmarked numbers belong to inactive results. Activity calls are given as the source filed them. Unless noted, calls come from the whole dose curve; as a rule, active = well fitted curve in the direction sought with a large enough effect; inconclusive = small, poorly fitted or top-dose-only effect, or another doubt; inactive = no such curve, though single readings can be large; an effect the other way counts as inactive or inconclusive.

Assays:
[1] = molecular target: Cellular tumor antigen p53 (Homo sapiens) (UniProt P04637); experiment: Primary qHTS for small molecule compounds that upregulate eGFP-tagged delta133p53alpha (in N-terminal) cells. (AID 2060322); conditions: NCI-H358 eGFP-delta133p53alpha fluorescence, 24 h; activation: active compounds read high; note: nearly all actives have a fitted effect of over 75% in size; note: potency is the fitted concentration of half-maximal effect;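 for activation: cells pre-induced with doxycycline then dosed without doxycycline; series mostly up to about 56 µM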
Summary of the method: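 NCI-H358 cells pre-induced 24 h with 10 ng/ml doxycycline for eGFP-delta133p53alpha, plated dox-free and exposed 24 h at 37C to titrated compounds. Fixed, Hoechst-stained; gated GFP peak intensity by laser scanning cytometry, normalized to DMSO (0%) and 57.5 uM 5-azacytidine (100%).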

[2] = molecular target: Cellular tumor antigen p53 (Homo sapiens) (UniProt P04637); experiment: Primary qHTS for small molecule compounds that upregulate eGFP-tagged delta133p53alpha (in C-terminal) cells. (AID 2060324); note: potency is the fitted concentration of half-maximal effect
Summary of the method: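 Concentration-response screen: compounds titrated onto pre-induced NCI-H358 D133p53a-eGFP cells, incubated one day, fixed with 3.5% PFA. Per-cell GFP peak intensity was gated, then normalized against intraplate controls.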

[3] = molecular target: Aldehyde dehydrogenase, mitochondrial (Homo sapiens) (UniProt P05091); experiment: qHTS for Inhibitors of the Aldehyde Dehydrogenase Family (ALDH2) Validation screens (AID 2061302; active = well fitted inhibition curve with a large enough effect; title and protocol of this record describe different tests)
[4] = molecular target: Retinaldehyde dehydrogenase 3 (Homo sapiens) (UniProt P47895); experiment: qHTS for Inhibitors of the Aldehyde Dehydrogenase Family (ALDH1A3) Validation screen (AID 2061312); note: nearly all actives have a fitted effect of over 45% in size

Sequence of Cellular tumor antigen p53 (Homo sapiens) (P04637 whole entry, looked up): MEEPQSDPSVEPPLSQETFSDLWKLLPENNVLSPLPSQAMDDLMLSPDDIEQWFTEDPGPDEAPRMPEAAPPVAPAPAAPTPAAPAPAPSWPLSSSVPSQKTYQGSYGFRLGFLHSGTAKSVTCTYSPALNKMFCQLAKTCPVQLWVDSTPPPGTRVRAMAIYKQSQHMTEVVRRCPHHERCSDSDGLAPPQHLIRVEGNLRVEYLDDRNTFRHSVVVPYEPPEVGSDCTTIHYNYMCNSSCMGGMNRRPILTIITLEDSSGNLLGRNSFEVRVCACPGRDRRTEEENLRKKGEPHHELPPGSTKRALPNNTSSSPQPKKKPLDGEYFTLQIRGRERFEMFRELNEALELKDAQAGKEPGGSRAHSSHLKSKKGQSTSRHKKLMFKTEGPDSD

Row | Structure (SMILES) | activation [1] | Potency [2] | Potency [3] | Potency [4] | Potency [1]
1 | CN=C(N)NCCC[C@H](N)C(=O)O | -4.6% | inactive | inactive | inactive | –
2 | CCN(CC)CCCN(c1ccccc1)C1Cc2ccccc2C1 | -2.82% and -37.7% | inactive | inactive | inactive | –
3 | CC(=O)Nc1nnc(S(N)(=O)=O)s1 | 21.8% and -10.7% | inactive | inactive | inactive | –
4 | CC(N)(C(=O)O)c1ccc(C(=O)O)cc1 (configuration not stated) | 7.46% | inactive | inactive | inactive | –
5 | O=C(O)C1=CCCNC1 | -16.6% | inactive | inactive | inactive | –
6 | OCC1NCC(O)C(O)C1O (configuration not stated) | -36.6% | inactive | inactive | inactive | –
7 | C[N+]1(C)CCC(OC(=O)C(c2ccccc2)c2ccccc2)CC1 | -16.4% | inactive | inactive | inactive | –
8 | COc1cc(CNC(=O)CCCCCCC(C)C)ccc1O | 0.736% | inactive | inactive | inactive | –
9 | CCn1nc(C(=O)O)c(=O)c2cc3c(cc21)OCO3 | -7.53% and -29.2% | inactive | inactive | inactive | –
10 | CO[C@@]1(NC(=O)CSCC#N)C(=O)N2C(C(=O)O)=C(CSc3nnnn3C)CS[C@@H]21 | 11.9% and 5.62% | inactive | inactive | inactive | –
11 | C[C@](N)(Cc1ccc(O)cc1)C(=O)O | -4.18% and 8.39% | inactive | inactive | inactive | –
12 | Cn1cc(C2=C(c3ccc(Cl)cc3Cl)C(=O)NC2=O)c2ccccc21 | – | 2.39 µM (active) | inactive | inactive | 10.7 µM (active)
13 | COc1cccc(OC)c1OCCNCC1COc2ccccc2O1 (configuration not stated) | 7.71% | inactive | inactive | inactive | –
14 | CC1=C(C(=O)O)N2C(=O)[C@@H](NC(=O)C(N)c3ccccc3)[C@H]2SC1 (some centres not stated) | 15.6% and -22.6% | inactive | inactive | inactive | –
15 | CN(C(=O)CCCOc1ccc2[nH]c(=O)ccc2c1)C1CCCCC1 | -9.21% and -37.7% | inactive | inactive | inactive | –
16 | C[C@]12CC[C@@H]3c4ccc(O)cc4C[C@@H](CCCCCCCCCS(=O)CCCC(F)(F)C(F)(F)F)[C@H]3[C@@H]1CC[C@@H]2O (some centres not stated) | 5.86% and -66.3% | inactive | inactive | inactive | –
17 | CCCC(=O)NCCc1c2n(c3ccc(OC)cc13)CCCc1ccccc1-2 | -45.5% | inactive | inactive | inactive | –
18 | NCCCCN=C(N)N | -3.8% | inactive | inactive | inactive | –
19 | Nc1ncnc2c1ncn2[C@@H]1O[C@H](COP(=O)(O)CP(=O)(O)OP(=O)(O)O)[C@@H](O)[C@H]1O | 7.87% | inactive | inactive | inactive | –
20 | CC(C)(NS(=O)(=O)c1ccc(Oc2ccc(F)cc2)cc1)C(=O)NO | -8.16% | inactive | inactive | inactive | –
21 | CCC1C(=O)OCC1Cc1cncn1C (configuration not stated) | -0.565% and -54.1% and -41.4% | inactive | inactive | inactive | –
22 | CCn1ccnc1CC1COc2ccccc2O1 (configuration not stated) | -21.8% and 27.7% | inactive | inactive | inactive | –

Row | Structure (SMILES) | activation [1] | Potency [2] | Potency [3] | Potency [4] | Potency [1]
23 | Clc1ccc(N2CCN(Cc3cc4ccccn4n3)CC2)cc1 | -21.6% | inactive | inactive | inactive | –
24 | CN(C)C(N)=NCCC[C@H](N)C(=O)O | -10.9% | inactive | inactive | inactive | –
25 | COc1ccc(CCn2nnnc2C2(c3ccc(C)cc3)CC2)cc1 | -20.3% | inactive | inactive | inactive | –
26 | CC1(C)CCC=[N+]1[O-] | 8.43% | inactive | inactive | inactive | –
27 | O=C(O)c1cccnc1C(=O)O | -17.2% | inactive | inactive | inactive | –
28 | CCCCCCCCCCC(C)(C)C(=O)Nc1c(OC)cc(OC)cc1OC | -40.6% | inactive | inactive | inactive | –
29 | Cc1ccc(=O)n(-c2ccccc2)c1 | 1.01% | inactive | inactive | inactive | –
30 | O=c1[nH]c2ccccc2c2ccccc12 | 11.2% | inactive | inactive | inactive | –
31 | CC(C)NNC(=O)c1ccncc1 | 1.67% and -19% | inactive | inactive | inactive | –
32 | O=C(c1ccc(Cl)cc1)N1CCN(c2ccc([N+](=O)[O-])c3ncccc23)CC1 | -9.46% | inactive | inactive | inactive | –
33 | NCCS(=O)O | -4.42% | inactive | inactive | inactive | –
34 | O=c1[nH]c2cc([N+](=O)[O-])c([N+](=O)[O-])cc2[nH]c1=O | 41.5% | inactive | inactive | inactive | –
35 | Nc1ccc(-c2nc3ccc(-c4nc5ccc(N)cc5[nH]4)cc3[nH]2)cc1 | -9.36% | inactive | inactive | inactive | –
36 | COC1(C2=NCCN2)COc2ccccc2O1 (configuration not stated) | -0.599% | inactive | inactive | inactive | –
37 | COc1cc(N)c(Cl)cc1C(=O)OCCN1CCCCC1 | -2.92% | inactive | inactive | inactive | –
38 | CC1CC2C3CCC4=CC(=O)C=C[C@]4(C)[C@@]3(F)[C@@H](O)C[C@]2(C)[C@@]1(O)C(=O)CO (some centres not stated) | -4.86% and -24.4% | inactive | inactive | inactive | –
39 | C=CCc1ccccc1OCC(O)CNC(C)C (configuration not stated) | 2.82% and -28% | inactive | inactive | inactive | –
40 | CC(C)C(=O)c1c(C(C)C)nn2ccccc12 | -13.4% and -31.4% | inactive | inactive | inactive | –
41 | Nc1nc(N)c2nc(-c3ccccc3)c(N)nc2n1 | -26.6% and -1.16% | inactive | inactive | inactive | –
42 | O=C(O)[C@H]1NCCC[C@H]1C(=O)O | -3.88% | inactive | inactive | inactive | –
43 | C[C@]12CCC(=O)C=C1CC[C@@H]1[C@@H]2C(=O)C[C@@]2(C)[C@H]1CC[C@]2(O)C(=O)CO | 0.837% and -9.81% | inactive | inactive | inactive | –
